# Data: article PMC7862700, “An all-to-all approach to the identification of sequence-specific readers for epigenetic DNA modifications on cytosine”
# Assays:
# Assay in all cases: DAPPL (digital affinity profiling via proximity ligation, sequencing); 10 mM Tris-HCl pH 7.5, 50 mM NaCl, 1 mM DTT, 4% glycerol, room temperature, 30 min; GST-TFs on glutathione beads, 16-mer random dsDNA library, 0.1% formaldehyde crosslink after washing; high values mean tight binding
# Conditions in all cases: protein: recombinant; tags: N-terminal GST; dsDNA, one strand shown
# FLI1 = target: T1, FLI1 (Homo sapiens, UniProt Q01543 1-452)
# T1 sequence: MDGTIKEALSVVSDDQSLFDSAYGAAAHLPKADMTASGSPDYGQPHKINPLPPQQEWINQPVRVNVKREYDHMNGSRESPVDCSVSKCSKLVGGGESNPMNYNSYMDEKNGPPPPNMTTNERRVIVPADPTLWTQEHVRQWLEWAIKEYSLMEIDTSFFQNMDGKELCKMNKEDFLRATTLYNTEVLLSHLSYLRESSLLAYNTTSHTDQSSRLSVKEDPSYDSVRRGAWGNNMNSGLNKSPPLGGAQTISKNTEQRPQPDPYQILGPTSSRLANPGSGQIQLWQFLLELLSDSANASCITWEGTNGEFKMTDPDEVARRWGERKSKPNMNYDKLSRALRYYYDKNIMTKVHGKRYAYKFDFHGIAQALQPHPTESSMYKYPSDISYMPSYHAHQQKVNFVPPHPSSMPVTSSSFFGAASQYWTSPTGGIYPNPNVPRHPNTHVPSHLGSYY
# Method in brief: (§1)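 After expression in yeast as GST fusions, human transcription factors were bound to glutathione beads, DNA-barcoded and mixed with a tag-only sample. The pools were incubated with 200 nmole of a 16-mer random double-stranded DNA library in Tris/NaCl/DTT/glycerol buffer (30 min, room temperature), washed and crosslinked with 0.1% formaldehyde. Proximity ligation with BsaI/T4 ligase ran for 1 h at 37 °C, before PCR amplification and sequencing on an Illumina NextSeq500. Binding signal is a hexamer's read frequency for a factor divided by its frequency for the tag-only sample.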
# ELK1 = target: T2, ELK1 (Homo sapiens, UniProt P19419 1-428)
# T2 sequence: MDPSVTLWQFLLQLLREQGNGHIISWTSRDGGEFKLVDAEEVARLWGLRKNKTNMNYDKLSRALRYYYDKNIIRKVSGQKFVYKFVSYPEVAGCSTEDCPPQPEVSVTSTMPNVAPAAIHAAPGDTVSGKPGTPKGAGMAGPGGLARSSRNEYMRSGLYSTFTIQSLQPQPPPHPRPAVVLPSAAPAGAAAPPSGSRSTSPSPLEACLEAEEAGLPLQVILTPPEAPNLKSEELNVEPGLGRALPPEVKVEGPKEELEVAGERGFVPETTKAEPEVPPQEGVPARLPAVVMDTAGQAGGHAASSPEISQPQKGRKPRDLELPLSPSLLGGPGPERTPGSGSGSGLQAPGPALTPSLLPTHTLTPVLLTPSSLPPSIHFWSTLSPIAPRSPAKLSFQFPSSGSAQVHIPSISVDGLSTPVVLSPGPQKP
# Method in brief: as §1
# GABPA = target: T3, GABPA (Homo sapiens, UniProt Q06546 1-454)
# T3 sequence: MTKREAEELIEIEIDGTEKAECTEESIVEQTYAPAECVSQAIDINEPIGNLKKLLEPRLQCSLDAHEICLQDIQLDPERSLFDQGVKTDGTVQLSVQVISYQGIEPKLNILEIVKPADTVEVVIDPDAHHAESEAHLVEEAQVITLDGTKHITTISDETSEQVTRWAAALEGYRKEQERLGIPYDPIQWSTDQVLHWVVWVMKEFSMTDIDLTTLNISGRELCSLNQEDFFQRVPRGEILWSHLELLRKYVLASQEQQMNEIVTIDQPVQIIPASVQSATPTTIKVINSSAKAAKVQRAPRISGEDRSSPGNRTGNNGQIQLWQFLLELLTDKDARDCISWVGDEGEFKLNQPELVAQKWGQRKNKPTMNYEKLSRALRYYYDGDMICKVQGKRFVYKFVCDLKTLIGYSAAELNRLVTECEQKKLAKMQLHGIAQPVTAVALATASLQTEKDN
# Method in brief: as §1
# ELF1 = ELF1 (Homo sapiens, UniProt P32519 1-619)
# Method in brief: as §1
# EHF = target: T4, EHF (Homo sapiens, UniProt Q9NZC4 1-300)
# T4 sequence: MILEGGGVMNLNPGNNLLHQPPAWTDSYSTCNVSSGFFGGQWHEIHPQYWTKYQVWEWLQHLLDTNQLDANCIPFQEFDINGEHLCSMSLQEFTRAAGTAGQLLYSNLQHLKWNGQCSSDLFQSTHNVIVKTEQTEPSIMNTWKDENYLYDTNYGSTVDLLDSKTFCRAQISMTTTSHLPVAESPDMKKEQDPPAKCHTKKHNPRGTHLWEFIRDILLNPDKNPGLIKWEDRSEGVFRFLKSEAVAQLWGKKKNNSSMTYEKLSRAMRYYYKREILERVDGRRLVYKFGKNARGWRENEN
# Method in brief: as §1
# FEV = target: T5, FEV (Homo sapiens, UniProt Q99581 1-238)
# T5 sequence: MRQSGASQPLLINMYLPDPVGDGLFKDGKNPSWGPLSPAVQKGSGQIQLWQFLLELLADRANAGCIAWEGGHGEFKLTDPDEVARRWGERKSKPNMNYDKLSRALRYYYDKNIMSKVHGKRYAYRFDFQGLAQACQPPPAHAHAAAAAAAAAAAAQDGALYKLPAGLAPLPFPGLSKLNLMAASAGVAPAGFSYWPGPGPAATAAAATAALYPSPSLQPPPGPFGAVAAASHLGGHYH
# Method in brief: as §1
# ETV5 = ETV5 (Homo sapiens, UniProt P41161 1-510)
# Method in brief: as §1
# SPIC = target: T6, SPIC (Homo sapiens, UniProt Q8N5J4 1-248)
# T6 sequence: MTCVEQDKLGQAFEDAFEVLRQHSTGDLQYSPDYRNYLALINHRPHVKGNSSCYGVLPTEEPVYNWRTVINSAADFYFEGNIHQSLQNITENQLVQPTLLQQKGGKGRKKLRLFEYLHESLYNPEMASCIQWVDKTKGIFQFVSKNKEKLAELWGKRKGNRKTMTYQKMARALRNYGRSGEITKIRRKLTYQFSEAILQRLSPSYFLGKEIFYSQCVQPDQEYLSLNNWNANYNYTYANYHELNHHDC
# Method in brief: as §1
# ELF4 = ELF4 (Homo sapiens, UniProt Q99607 1-663)
# Method in brief: as §1
# ETV1 = ETV1 (Homo sapiens, UniProt P50549 1-477)
# Method in brief: as §1
# ERF = target: T7, ERF (Homo sapiens, UniProt P50548 1-548)
# T7 sequence: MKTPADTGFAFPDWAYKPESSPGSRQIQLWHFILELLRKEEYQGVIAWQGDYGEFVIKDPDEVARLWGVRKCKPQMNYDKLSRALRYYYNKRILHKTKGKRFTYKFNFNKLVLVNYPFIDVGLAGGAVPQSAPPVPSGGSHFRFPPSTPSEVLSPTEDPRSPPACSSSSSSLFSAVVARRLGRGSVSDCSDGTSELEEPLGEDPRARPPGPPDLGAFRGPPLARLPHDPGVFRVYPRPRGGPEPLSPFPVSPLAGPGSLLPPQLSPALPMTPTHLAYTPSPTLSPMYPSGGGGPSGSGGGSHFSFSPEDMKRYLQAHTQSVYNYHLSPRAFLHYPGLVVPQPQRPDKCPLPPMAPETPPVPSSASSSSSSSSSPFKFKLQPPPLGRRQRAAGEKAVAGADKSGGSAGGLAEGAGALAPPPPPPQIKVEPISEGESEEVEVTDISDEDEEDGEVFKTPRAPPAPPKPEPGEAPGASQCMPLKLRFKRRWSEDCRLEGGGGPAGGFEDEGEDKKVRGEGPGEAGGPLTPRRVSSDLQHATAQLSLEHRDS
# Method in brief: as §1
# ETV3L = target: T8, ETV3L (Homo sapiens, UniProt Q6ZN32 1-361)
# T8 sequence: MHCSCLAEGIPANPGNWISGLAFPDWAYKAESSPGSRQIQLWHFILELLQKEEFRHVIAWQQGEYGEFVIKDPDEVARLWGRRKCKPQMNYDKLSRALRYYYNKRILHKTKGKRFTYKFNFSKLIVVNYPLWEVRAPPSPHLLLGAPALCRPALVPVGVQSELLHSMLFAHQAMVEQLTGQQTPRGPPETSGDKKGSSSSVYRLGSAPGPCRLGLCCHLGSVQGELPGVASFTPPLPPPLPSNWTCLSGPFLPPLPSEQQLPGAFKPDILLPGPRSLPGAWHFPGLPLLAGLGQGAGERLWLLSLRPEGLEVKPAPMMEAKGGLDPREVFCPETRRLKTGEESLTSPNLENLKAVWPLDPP
# Method in brief: as §1
# ETS2 = target: T9, ETS2 (Homo sapiens, UniProt P15036 1-469)
# T9 sequence: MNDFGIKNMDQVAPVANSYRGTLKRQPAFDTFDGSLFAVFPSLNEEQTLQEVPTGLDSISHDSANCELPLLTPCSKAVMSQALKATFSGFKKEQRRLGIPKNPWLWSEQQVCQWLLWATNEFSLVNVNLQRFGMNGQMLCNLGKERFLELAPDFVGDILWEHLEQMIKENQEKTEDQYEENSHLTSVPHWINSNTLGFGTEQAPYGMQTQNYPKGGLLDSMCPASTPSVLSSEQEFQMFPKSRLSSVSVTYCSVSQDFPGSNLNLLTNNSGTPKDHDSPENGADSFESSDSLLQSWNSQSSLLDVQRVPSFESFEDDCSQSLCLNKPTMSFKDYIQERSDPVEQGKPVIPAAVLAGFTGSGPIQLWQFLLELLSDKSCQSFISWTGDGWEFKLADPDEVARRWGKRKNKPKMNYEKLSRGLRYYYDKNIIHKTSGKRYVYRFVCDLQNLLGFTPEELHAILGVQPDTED
# Method in brief: as §1
# ETV3 = target: T10, ETV3 (Homo sapiens, UniProt P41162-2 1-143)
# T10 sequence: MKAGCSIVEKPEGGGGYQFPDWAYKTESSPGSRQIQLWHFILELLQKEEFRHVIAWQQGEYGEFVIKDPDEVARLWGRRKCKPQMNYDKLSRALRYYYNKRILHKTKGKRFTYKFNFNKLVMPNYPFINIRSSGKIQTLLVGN
# Method in brief: as §1
# ETV6 = ETV6 (Homo sapiens, UniProt P41212 1-452)
# Method in brief: as §1
# Chain of ETV6 (P41212 whole entry): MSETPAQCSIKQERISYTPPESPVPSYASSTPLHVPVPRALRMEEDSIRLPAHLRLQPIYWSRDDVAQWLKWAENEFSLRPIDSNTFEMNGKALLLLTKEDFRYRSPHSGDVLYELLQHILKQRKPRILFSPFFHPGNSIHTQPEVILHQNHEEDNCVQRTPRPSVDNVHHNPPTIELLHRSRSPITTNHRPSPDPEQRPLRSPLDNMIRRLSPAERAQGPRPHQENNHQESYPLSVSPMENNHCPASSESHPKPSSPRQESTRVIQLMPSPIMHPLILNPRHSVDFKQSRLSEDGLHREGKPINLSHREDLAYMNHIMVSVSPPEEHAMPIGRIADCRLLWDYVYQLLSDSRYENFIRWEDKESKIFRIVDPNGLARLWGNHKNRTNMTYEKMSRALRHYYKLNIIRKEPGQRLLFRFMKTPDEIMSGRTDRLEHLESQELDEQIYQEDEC
# Chain of ELF4 (Q99607 whole entry): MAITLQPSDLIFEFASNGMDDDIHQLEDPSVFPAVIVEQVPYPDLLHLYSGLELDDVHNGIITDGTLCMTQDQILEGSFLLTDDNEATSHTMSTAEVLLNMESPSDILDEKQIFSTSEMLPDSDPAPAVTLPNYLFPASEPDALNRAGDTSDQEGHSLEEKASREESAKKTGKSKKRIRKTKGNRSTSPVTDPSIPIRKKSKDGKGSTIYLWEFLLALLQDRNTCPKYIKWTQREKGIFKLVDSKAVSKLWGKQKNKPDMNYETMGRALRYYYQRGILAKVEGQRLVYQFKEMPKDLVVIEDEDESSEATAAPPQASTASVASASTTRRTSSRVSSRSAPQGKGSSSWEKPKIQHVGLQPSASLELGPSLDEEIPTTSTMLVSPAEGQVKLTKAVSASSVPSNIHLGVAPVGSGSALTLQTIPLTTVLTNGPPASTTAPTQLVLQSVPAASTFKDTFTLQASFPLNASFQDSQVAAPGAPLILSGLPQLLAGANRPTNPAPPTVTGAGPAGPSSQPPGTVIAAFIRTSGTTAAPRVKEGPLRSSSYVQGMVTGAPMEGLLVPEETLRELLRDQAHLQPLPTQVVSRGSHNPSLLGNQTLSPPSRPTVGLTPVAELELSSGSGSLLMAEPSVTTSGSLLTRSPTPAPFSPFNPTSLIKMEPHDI
# Chain of ETV5 (P41161 whole entry): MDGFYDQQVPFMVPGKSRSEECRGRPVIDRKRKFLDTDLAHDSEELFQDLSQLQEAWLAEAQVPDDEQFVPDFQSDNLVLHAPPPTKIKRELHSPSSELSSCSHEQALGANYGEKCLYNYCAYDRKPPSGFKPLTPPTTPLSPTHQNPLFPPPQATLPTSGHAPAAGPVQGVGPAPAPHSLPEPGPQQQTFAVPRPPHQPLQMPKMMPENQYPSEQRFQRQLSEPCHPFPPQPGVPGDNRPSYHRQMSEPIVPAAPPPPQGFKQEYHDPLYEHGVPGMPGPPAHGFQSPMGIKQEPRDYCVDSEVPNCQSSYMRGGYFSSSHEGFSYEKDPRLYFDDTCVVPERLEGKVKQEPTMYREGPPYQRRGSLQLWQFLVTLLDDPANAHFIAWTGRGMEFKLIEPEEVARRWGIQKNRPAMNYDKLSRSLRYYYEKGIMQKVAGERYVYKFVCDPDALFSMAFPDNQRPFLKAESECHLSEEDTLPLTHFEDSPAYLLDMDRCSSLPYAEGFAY
# Chain of ETV1 (P50549 whole entry): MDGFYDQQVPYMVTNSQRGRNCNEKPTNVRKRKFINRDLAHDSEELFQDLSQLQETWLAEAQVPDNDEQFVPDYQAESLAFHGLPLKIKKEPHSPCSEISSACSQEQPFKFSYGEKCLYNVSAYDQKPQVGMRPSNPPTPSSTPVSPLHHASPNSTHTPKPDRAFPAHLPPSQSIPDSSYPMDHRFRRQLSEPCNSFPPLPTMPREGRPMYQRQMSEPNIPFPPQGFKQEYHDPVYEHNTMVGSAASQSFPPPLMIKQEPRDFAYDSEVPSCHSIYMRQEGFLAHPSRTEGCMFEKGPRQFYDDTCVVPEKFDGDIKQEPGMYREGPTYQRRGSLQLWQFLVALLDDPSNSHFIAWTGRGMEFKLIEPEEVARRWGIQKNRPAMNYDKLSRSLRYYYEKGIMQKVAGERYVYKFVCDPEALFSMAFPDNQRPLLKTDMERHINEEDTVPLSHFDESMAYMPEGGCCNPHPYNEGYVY
# Chain of ELF1 (P32519 whole entry): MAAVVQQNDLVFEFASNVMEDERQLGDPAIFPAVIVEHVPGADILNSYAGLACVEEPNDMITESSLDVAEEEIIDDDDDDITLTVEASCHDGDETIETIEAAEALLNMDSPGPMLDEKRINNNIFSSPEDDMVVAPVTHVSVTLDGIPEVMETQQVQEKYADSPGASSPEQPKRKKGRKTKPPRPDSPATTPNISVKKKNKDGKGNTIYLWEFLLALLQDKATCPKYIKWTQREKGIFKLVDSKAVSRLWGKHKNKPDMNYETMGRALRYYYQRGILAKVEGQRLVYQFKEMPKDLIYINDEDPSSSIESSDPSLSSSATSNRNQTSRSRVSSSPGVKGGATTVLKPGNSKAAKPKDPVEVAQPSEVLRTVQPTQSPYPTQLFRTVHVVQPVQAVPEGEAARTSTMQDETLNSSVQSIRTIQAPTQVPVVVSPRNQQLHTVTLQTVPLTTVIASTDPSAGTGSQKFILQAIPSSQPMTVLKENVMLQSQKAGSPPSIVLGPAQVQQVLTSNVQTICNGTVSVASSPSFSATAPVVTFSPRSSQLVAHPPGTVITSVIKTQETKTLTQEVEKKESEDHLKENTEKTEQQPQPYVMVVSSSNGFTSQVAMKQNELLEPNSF
sequence,measurement,setting,value
AAGGCA,binding signal,FLI1,"1.02 fold enrichment (6-mer frequency, TF over GST control)"
same,binding signal,ELK1,"1.05 fold enrichment (6-mer frequency, TF over GST control)"
same,binding signal,GABPA,"1.03 fold enrichment (6-mer frequency, TF over GST control)"
same,binding signal,ELF1,"1 fold enrichment (6-mer frequency, TF over GST control)"
same,binding signal,EHF,"1.09 fold enrichment (6-mer frequency, TF over GST control)"
same,binding signal,FEV,"1.07 fold enrichment (6-mer frequency, TF over GST control)"
same,binding signal,ETV5,"1 fold enrichment (6-mer frequency, TF over GST control)"
same,binding signal,SPIC,"1.01 fold enrichment (6-mer frequency, TF over GST control)"
same,binding signal,ELF4,"1.03 fold enrichment (6-mer frequency, TF over GST control)"
same,binding signal,ETV1,"1.1 fold enrichment (6-mer frequency, TF over GST control)"
same,binding signal,ERF,"1.04 fold enrichment (6-mer frequency, TF over GST control)"
same,binding signal,ETV3L,"1.04 fold enrichment (6-mer frequency, TF over GST control)"
same,binding signal,ETS2,"1.08 fold enrichment (6-mer frequency, TF over GST control)"
same,binding signal,ETV3,"1.07 fold enrichment (6-mer frequency, TF over GST control)"
same,binding signal,ETV6,"1.03 fold enrichment (6-mer frequency, TF over GST control)"
